Test results from PubChem BioAssay (NCATS).
Results filed as inconclusive are left out. Activity calls are given as the source filed them. Unless noted, calls come from the whole dose curve; as a rule, active = well fitted curve in the direction sought with a large enough effect; inconclusive = small, poorly fitted or top-dose-only effect, or another doubt; inactive = no such curve, though single readings can be large; an effect the other way counts as inactive or inconclusive.

Columns and labels:
[1] = Validation screen for inhibitors of Lassa infection (AID 463096; calls by dose curve; note: potency is the fitted concentration of half-maximal effect)
[2] = Cytometry Cell-Based qHTS for Inhibitors of the mTORC1 Signaling Pathway in MEF cells (AID 2668); note: potency is the fitted concentration of half-maximal effect
Outline: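 Read-out: phospho-rpS6 Ser235/236 immunofluorescence normalized to propidium iodide intensity, scored as % active cells against a rapamycin (7.5 nM) threshold. Cells: Tsc2-/-, p53-/- MEFs stably expressing WT Tsc2, compound-treated 24 hrs at 37 degree Celsius.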

[3] = qHTS Assay for Identification of Small Molecule Inducers of Hypoxia Response (AID 2120; active = well fitted curve in the direction sought with a large enough effect in the signal ratio, with a control signal flat, not every such curve was filed as active; the % refers to the signal ratio)
Outline: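 ME-180 HRE-bla cells plated in Opti-MEM/0.5% dialyzed FBS, rested 4-5 h, then dosed with compound titrations by pin tool. After 17 h at 37 degrees C, CCF4 dye loaded 2.5 h at RT; 460/530 nm ratio gave %Activity and AC50.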

[4] = biological target: Ferritin light chain (Equus caballus) (UniProt P02791); assay: qHTS Validation Assay for Identification of Novel General Anesthetics (AID 2323)
Chain of Ferritin light chain (Equus caballus) (P02791 2-175 limits assumed): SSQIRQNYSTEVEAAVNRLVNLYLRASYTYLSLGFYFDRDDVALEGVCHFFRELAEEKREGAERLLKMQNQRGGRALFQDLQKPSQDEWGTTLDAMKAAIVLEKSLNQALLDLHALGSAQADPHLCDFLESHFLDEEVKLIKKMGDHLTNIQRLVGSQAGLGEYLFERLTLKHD
Outline: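 10 uM horse-spleen apoferritin + 1-AMA (50% saturated, PBS); cpd pin-transferred, 10 min RT. Ex 380/Em 535 nm endpoint. Activity normalized between free 1-AMA and 1-AMA/apoferritin; 4-parameter Hill fit of concentration-response.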

[5] = biological target: ATP-dependent DNA helicase Q1 (Homo sapiens) (UniProt P46063); assay: qHTS Validation Assay for Inhibitors of RecQ-Like Dna Helicase 1 (RECQ1) (AID 2353)
Chain of ATP-dependent DNA helicase Q1 (Homo sapiens) (P46063 whole entry, looked up): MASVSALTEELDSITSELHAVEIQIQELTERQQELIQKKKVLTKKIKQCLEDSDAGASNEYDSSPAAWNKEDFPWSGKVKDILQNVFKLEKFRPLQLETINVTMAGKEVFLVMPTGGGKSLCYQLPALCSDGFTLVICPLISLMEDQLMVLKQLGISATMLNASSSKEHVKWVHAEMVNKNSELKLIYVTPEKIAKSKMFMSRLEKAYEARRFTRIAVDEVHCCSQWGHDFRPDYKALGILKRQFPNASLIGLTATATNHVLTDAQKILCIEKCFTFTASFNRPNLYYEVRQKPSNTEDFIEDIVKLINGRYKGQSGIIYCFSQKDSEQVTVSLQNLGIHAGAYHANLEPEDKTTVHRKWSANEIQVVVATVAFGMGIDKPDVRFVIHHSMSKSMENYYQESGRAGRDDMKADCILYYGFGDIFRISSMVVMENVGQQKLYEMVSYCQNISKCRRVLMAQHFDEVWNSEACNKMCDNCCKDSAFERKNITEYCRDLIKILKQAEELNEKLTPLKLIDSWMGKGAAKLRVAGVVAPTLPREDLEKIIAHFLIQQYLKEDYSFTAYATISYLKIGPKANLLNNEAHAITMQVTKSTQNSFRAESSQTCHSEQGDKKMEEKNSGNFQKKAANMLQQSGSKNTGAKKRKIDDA
Outline: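 50 nM RECQ1T1 preincubated 15 min with compound in Tris pH 8.0 buffer with MgCl2, DTT, Tween-20 and 2.5 ug/ml poly(dI-dC); started with 200 nM TAMRA/BHQ-2 forked duplex and 2 mM ATP. Unwinding read as fluorescence (525/598 nm), two reads 2 h apart.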

[6] = biological target: RecQ-like DNA helicase BLM (Homo sapiens) (UniProt P54132); assay: qHTS Validation Assay for Inhibitors of Bloom's syndrome helicase (BLM) (AID 2364)
Outline: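 50 nM BLM preincubated 15 min at room temperature with compound in pH 8.0 Tris buffer containing 2.5 ug/ml poly(dI-dC); started with 200 nM TAMRA/BHQ-2 forked duplex and 2 mM ATP (final). Unwinding read as TAMRA fluorescence increase, two reads 2 h apart.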

[7] = Cytometric Cell-Based qHTS for Inhibitors of the mTORC1 Signaling Pathway in MEF (Tsc2-/-, p53-/-) Cells (AID 2660);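 note: percent of cells above a phospho-rpS6 to PI ratio cutoff in each well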
Outline: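 Immunofluorescence qHTS of rpS6 Ser235/236 phosphorylation: MEFs (Tsc2-/-, p53-/-) treated 24 h, 37 C, in DMEM + 10% FBS. Alexa-488 signal normalized to PI count, referenced to rapamycin (7.5 nM) and DMSO; PI cell number recorded for viability.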

[8] = High Content Imaging Cell-Based qHTS for Inhibitors of the mTORC1 Signaling Pathway in MEF (Tsc2-/-, p53-/-) Cells (AID 2666); conditions: at 38.3 µM (top of the series);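 note: percent of cells scored positive for phospho-rpS6 Ser235/236 immunostaining by imaging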
Outline: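 Phospho-rpS6 (Ser235/236) immunofluorescence, normalized and scored as % positive cells using rapamycin and DMSO controls, was read in empty-vector Tsc2-/-, p53-/- MEFs after 24 h compound exposure at 37 C; propidium iodide counted cells.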

[9] = High Content Imaging Cell-Based qHTS for Inhibitors of the mTORC1 Signaling Pathway in MEF Cells (AID 2667);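 note: Tsc2-/- p53-/- MEFs stably re-expressing wild-type Tsc2 exposed 24 h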
Outline: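 WT MEFs (Tsc2-/-, p53-/- re-expressing Tsc2), in DMEM + 10% FBS, were treated with compound for 24 h at 37 C. Cells were then fixed and stained for phospho-rpS6 Ser235/236 with propidium iodide as cell count. Values are % positive cells, with thresholds set against rapamycin-treated cells.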

[10] = Validation screen for small molecules that induce DNA re-replication in MCF 10A normal breast cells (AID 463097); note: nearly all actives have a fitted effect of over 60% in size
Outline: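 250 MCF 10A cells/well; compound pin-transferred; 48 hr, 37 C, 5% CO2; Hoechst 40 min; imaged 405/500-530 nm. Hits = more high-intensity nuclei.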

[11] = biological target: Ubiquitin carboxyl-terminal hydrolase 2 (Homo sapiens) (UniProt O75604); assay: qHTS Validation Assay for Inhibitors of Ubiquitin-specific Protease USP2a Using CHOP2 as the Reporter (AID 463106)
Chain of Ubiquitin carboxyl-terminal hydrolase 2 (Homo sapiens) (O75604 whole entry, looked up): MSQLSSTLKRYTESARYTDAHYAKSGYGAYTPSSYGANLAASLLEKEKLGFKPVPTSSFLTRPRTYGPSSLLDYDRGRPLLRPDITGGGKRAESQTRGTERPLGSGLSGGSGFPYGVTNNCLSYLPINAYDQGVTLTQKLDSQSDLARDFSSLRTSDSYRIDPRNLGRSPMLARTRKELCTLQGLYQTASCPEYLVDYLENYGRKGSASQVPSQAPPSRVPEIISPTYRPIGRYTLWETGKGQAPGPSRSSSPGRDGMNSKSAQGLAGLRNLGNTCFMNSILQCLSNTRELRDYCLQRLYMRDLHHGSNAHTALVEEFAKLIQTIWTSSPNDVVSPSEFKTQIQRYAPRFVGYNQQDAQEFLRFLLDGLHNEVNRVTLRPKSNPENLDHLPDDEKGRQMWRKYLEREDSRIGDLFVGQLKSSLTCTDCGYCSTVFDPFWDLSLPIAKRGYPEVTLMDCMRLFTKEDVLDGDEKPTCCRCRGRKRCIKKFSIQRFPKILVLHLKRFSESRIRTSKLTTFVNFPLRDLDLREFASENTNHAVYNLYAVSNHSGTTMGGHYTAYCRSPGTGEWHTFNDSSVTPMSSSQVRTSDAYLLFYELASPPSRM
Outline: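 USP2 core (10 nM final) was preincubated with compound 30 min at RT in pH 8.0 Tris/CaCl2/beta-ME/CHAPS buffer. Ub-CHOP2 and reporter substrate (25 nM final each) were then added, with fluorescence (Ex 485/Em 531) read after 60 min. Data were normalized to NEM full inhibition and fitted to concentration-response curves.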

[12] = biological target: DNA polymerase III PolC-type (Bacillus subtilis (strain 168)) (UniProt P13267); assay: qHTS Validation Assay for the Inhibitors of DNA Replication in Gram-Positive Bacteria (AID 485295);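 note: reconstituted holoenzyme with PolC plus beta clamp SSB and primase; PicoGreen fluorescence of double-stranded DNA made on primed circular M13 template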
Chain of DNA polymerase III PolC-type (Bacillus subtilis (strain 168)) (P13267 whole entry, looked up): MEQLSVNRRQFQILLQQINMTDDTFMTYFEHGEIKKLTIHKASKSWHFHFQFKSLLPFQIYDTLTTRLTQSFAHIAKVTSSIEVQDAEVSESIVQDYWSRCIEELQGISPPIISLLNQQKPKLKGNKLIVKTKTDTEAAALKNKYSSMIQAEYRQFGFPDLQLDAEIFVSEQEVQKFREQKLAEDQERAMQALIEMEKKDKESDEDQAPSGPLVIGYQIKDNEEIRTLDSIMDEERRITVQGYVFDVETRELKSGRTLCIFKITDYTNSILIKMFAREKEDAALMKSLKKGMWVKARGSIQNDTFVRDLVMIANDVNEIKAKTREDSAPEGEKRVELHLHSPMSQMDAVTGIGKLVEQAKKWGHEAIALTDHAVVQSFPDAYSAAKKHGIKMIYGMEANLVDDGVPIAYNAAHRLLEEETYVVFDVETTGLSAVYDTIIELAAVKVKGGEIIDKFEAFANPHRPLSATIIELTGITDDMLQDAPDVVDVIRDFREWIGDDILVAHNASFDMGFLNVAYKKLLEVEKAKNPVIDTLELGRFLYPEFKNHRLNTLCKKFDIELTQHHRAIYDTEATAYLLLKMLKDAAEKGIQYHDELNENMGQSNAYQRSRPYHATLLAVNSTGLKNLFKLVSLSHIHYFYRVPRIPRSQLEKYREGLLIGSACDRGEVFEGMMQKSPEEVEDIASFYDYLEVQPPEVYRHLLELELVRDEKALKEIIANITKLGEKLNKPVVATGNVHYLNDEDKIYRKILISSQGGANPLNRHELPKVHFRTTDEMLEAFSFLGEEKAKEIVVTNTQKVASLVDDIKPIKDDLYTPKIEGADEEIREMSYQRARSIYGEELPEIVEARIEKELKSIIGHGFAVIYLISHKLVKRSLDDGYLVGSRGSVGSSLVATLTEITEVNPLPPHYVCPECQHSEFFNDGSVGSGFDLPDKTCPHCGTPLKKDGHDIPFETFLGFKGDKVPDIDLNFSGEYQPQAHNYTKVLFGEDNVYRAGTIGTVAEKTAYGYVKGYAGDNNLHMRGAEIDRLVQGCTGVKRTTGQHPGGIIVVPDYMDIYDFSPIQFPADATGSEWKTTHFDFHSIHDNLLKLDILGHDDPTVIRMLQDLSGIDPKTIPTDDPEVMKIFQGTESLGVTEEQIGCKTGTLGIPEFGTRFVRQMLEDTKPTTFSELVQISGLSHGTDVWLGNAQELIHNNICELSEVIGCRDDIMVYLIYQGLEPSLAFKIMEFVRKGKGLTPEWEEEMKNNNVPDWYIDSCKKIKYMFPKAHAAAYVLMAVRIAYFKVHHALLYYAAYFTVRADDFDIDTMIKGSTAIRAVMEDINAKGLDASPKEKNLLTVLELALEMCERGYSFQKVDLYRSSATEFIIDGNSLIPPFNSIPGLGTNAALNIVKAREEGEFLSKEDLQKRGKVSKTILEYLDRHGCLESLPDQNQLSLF
Outline: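 PicoGreen fluorescence (ex 480–485/em 535–540 nm) reports dsDNA synthesized on ssM13Gori template with dNTPs/NTPs. Enzyme: holoenzyme rebuilt from purified PolC, beta subunit, SSB and primase. Compound preincubated before substrate addition; RT throughout.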

[13] = biological target: Tumor susceptibility gene 101 protein (Homo sapiens) (UniProt Q99816); assay: qHTS Validation Assay for Iinhibitors of HIV-1 Budding by Blocking the Interaction of PTAP/TSG101 (AID 485342; calls by dose curve)
Chain of Tumor susceptibility gene 101 protein (Homo sapiens) (Q99816 whole entry, looked up, the tested form may be a part): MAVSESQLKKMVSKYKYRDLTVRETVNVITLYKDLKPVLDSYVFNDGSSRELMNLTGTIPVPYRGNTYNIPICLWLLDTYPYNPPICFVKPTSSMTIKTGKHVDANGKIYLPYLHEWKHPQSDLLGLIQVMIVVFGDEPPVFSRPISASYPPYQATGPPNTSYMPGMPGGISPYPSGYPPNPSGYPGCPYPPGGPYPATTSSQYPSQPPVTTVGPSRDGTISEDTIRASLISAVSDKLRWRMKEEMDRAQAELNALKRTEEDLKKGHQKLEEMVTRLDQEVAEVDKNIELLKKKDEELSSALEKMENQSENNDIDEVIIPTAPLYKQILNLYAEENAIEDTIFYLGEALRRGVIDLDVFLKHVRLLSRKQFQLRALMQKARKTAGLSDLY
Outline: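 FP read-out: FITC-PTAP peptide, 50 nM final, binding Tsg101 binding domain, 10 uM final; 20 min r.t.; 10 mM HEPES pH 7.5, 0.15 M NaCl, 0.01% Tween 20, 3 mM EDTA, 0.1 mM TCEP.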

[14] = biological target: Beta-2 adrenergic receptor (Homo sapiens) (UniProt P07550); assay: qHTS validation assay of beta-arrestin-biased ligands of beta2-adrenergic receptor (AID 485366)
Chain of Beta-2 adrenergic receptor (Homo sapiens) (P07550 whole entry, looked up): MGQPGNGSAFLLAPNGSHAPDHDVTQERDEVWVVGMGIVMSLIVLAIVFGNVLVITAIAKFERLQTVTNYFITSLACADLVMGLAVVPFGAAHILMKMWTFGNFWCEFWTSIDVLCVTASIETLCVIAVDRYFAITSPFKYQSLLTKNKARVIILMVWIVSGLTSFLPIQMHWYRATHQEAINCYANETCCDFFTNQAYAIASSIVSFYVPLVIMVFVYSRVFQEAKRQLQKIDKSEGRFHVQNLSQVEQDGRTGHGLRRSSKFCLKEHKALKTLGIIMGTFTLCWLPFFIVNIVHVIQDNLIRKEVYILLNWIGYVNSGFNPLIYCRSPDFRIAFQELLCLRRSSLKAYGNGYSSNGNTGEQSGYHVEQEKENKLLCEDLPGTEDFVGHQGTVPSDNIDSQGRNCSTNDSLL
Outline: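 Arrestin-recruitment (Tango) reporter: ligand-bound beta2-AR recruits beta-arrestin, releasing tTA, which upregulates luciferase. Titrations of up to 46 microM incubated 18 hr at 37 degrees C before luminescent readout.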

[15] = biological target: ATP-dependent 6-phosphofructokinase (Trypanosoma brucei brucei) (UniProt O15648); assay: qHTS Validation Assay to Find Inhibitors of T. brucei phosphofructokinase (AID 485368); conditions: outcome: dose series up to 57.5 µM
Chain of ATP-dependent 6-phosphofructokinase (Trypanosoma brucei brucei) (O15648 whole entry, looked up): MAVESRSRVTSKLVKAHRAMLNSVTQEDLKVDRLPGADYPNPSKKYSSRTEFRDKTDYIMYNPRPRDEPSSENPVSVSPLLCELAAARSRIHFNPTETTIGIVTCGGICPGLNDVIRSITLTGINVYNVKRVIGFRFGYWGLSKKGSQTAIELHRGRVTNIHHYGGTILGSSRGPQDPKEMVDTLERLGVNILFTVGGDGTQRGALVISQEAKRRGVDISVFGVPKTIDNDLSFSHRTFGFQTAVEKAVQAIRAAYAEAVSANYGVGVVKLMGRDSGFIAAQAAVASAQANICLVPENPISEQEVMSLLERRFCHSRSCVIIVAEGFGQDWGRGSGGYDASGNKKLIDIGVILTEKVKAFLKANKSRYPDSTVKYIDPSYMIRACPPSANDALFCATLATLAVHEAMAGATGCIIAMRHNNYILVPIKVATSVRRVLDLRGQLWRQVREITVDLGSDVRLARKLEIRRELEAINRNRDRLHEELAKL
Outline: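 Steps: substrate mix (0.5 mM F6P, 0.1 mM ATP, MgCl2, TEA pH 8.0); compound; 1.25 nM T. brucei PFK; 45 min RT; ATP depletion 10 min; ADP-to-ATP detection 10 min; luminescence read; curve fitting and classification.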

[16] = Quantitative high throughput screen for delayed death inhibitors of the malarial parasite plastid, 96 hour incubation (AID 488745);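 note: luciferase-expressing P. falciparum in erythrocytes at 2% hematocrit and 0.1% parasitemia; nearly all actives have a fitted effect of over 70% in size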
Outline: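 Infected erythrocytes were added to compound in Albumax-supplemented RPMI 1640 at 0.1% parasitemia and 2% hematocrit (final), incubated 96 h at 37 C under 5% CO2, then luciferase reagent was added and luminescence measured.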

[17] = Quantitative high throughput screen for delayed death inhibitors of the malarial parasite plastid, 48 hour incubation (AID 488752); note: nearly all actives have a fitted effect of over 65% in size
Outline: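 Readout is firefly luciferase luminescence from a reporter integrated into the parasite genome, with lower signal taken as inhibited growth. Infected red cells (0.1% parasitemia, 2% hematocrit final) are cultured with compound for one 48 h cycle at 37 C.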

[18] = biological target: Thioredoxin reductase 1, cytoplasmic (Rattus norvegicus) (UniProt O89049); assay: qHTS Assay for Substrates of Mammalian Selenoprotein Thioredoxin Reductase 1 (TrxR1) (AID 488772);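 note: NADPH fluorescence in the first read after selenite addition and not the 8 min delta; a drop in NADPH fluorescence below the no-compound background marks a TrxR1 substrate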
Chain of Thioredoxin reductase 1, cytoplasmic (Rattus norvegicus) (O89049 whole entry, looked up): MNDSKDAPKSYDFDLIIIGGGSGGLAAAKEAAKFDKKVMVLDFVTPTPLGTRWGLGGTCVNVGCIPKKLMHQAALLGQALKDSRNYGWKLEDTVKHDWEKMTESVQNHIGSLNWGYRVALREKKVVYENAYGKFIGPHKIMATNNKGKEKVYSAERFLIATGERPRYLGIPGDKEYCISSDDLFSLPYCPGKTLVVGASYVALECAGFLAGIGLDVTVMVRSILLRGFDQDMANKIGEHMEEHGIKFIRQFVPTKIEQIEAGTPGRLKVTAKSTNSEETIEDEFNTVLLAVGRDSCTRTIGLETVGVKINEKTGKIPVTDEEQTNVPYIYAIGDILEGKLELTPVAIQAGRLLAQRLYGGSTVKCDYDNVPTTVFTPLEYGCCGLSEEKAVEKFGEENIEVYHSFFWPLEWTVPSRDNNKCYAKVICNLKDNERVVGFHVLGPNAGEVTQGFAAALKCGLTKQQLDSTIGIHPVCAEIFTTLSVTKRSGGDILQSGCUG
Outline: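 Quantitative HTS in Tris-HCl buffer at pH 7.5 with EDTA and Tween-20, using rat TrxR1, 400 uM NADPH and 400 uM selenite (final). A fall in initial NADPH fluorescence relative to background marked substrate behaviour.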

[19] = biological target: Thioredoxin reductase 1, cytoplasmic (Rattus norvegicus) (UniProt O89049); assay: qHTS Assay for Inhibitors of Mammalian Selenoprotein Thioredoxin Reductase 1 (TrxR1) (AID 488773); conditions: Potency: inhibition;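 note: drop in NADPH fluorescence over an 8 min run after selenite addition; nearly all actives have a fitted effect of over 40% in size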
Outline: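 Steps: enzyme (90 nM) plus NADPH (400 uM final), 5 min at ~22 deg C; compound added, 15 min; selenite (400 uM final) added; fluorescence followed for 8 min. Concentration-response curves derived from the normalized delta values.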

[20] = qHTS Validation Assay to Find Inhibitors of Chronic Active B-Cell Receptor Signaling (AID 485345; active = well fitted curve in the direction sought with a large enough effect in the main read-out, with a control signal flat, not every such curve was filed as active)
Outline: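 TMD8 ABC-DLBCL cells stably carrying doxycycline-inducible IkappaBalpha–green luciferase fusion plus unfused red luciferase; compounds 46 uM to 3 nM, 4 h at 37C with doxycycline. Corrected green/red luminescence ratio normalized to 10 uM MG-132 and basal cell wells; curves fitted.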

Measured: Potency

Cc1ccc(N(CC2=NCCN2)c2cccc(O)c2)cc1
inactive: [1]

c1cc(CN2CCCCC2)cc(OCCCNc2nc3ccccc3s2)c1
inactive: [1]

CN(C)CCN(Cc1cccs1)c1ccccn1
inactive: [1]

Cc1cc(C(C)(C)C)cc(C)c1CC1=NCCN1
inactive: [1]

CC[C@H]1CN2CCc3cc(OC)c(OC)cc3[C@@H]2C[C@@H]1C[C@H]1NCCc2cc(OC)c(OC)cc21
active: [2] 5210 nM | [1] 158 nM

C[C@@H]1C[C@@H]([C@H](O)CC2CC(=O)NC(=O)C2)C(=O)[C@@H](C)C1
inactive: [3]

CCCCNc1c(C(=O)OCC)c(C)nc2c1cnn2CC
inactive: [1]

CCn1ccnc1CC1COc2ccccc2O1 (stereo not drawn)
inactive: [1]

COc1ccccc1N1CCN(CCCNc2cc(=O)n(C)c(=O)n2C)CC1
inactive: [1]

OCCN1CCN(CCCN2c3ccccc3C=Cc3ccccc32)CC1
inactive: [1]

O=C(O)c1nn(Cc2ccc(Cl)cc2Cl)c2ccccc12
not listed: [3] | [20]
inactive: all other assays above

C[N+](C)(C)CCCCCCCCCC[N+](C)(C)C
inactive: [4] | [1] | [12]

Nc1ccn([C@H]2CC[C@@H](CO)O2)c(=O)n1
inactive: [1]

CNC(=O)Oc1cccc2ccccc12
inactive: [3]

CNCCC(Oc1ccccc1OC)c1ccccc1 (stereo not drawn)
inactive: [1]

COc1ccc(C(=O)N2CCCC2=O)cc1
not listed: [3] | [6]
inactive: all other assays above

C=Cc1c(C)c2cc3[nH]c(cc4nc(cc5nc(cc1[nH]2)C(C)=C5CCC(=O)O)C(CCC(=O)O)=C4C)c(C)c3C=C
inactive: [1]

CC(N)C(=O)OC(C)(C)Cc1ccc(Cl)cc1 (stereo not drawn)
inactive: [4] | [5] | [6] | [1] | [10] | [16] | [17]

NS(=O)(=O)c1cc2c(cc1Cl)NC(C1CC3C=CC1C3)NS2(=O)=O (stereo not drawn)
inactive: [1]

C[C@]12CCC(=O)C=C1CC[C@@H]1[C@@H]2C(=O)C[C@@]2(C)[C@H]1CC[C@]2(O)C(=O)CO
inactive: [1]
